Screens: PubChem, National Center for Advancing Translational Sciences (NCATS)
Tb PYK inh: blocks Trypanosoma brucei pyruvate kinase | Q57TT1 | TbPYK enzyme, Kinase-Glo Plus ATP luminescence, 45 min | Potency, µM (highest dose often 76.8 µM), without a hit: at the highest dose activity, negative = inhibition, most hits filed as inhibitors | 410,000 compounds, 0.12% hits | AID 624173; active = well fitted curve in the direction sought with a large enough effect; inconclusive = small, poorly fitted or top-dose-only effect, or another doubt; inactive = no such curve, though single readings can be large; an effect the other way counts as inactive or inconclusive; also: potency is read from the fitted curve at half-maximal effect; % is scaled to controls: 0 for no effect and ±100 for the full control effect; nearly all actives have a fitted effect of over 50% in size
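Glycolytic pyruvate kinase of T. brucei was incubated with substrate, test compound and 130 uM ADP for 45 minutes at room temperature. Luminescent Kinase-Glo Plus signal was measured after 10 minutes.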
NS1 inh: inhibitors of influenza NS1 protein function; Potency, µM (top dose mostly 46.1 µM), inactives show at the top dose activity, positive = more growth; 270,000 compounds, 0.4% hits; also: potency is read from the fitted curve at half-maximal effect; actives are rising curves; nearly all actives have a fitted effect of over 50% in size
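In this qHTS, NS1 from influenza A is expressed in budding yeast, where it slows growth. Cells are switched from glucose to 2% galactose medium (pH 6.0, -URA), treated with compound, and growth recovery is read at OD600.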
Shiga inhibitor: blocks Shiga toxin action in Vero cells | Vero cells, Shiga toxin protein synthesis inhibition reporter | 290,000 compounds, 9.2% hits | inhibition, % at 38.7 µM | AID 2315; in the data active = inhibition mostly above about 28%, no sharp cut-off; inactive = mostly below about 43%; also: 0% is about no effect
CHX counter: counter-screen hit for Shiga toxin inhibitors, cycloheximide | AID 2314 | 300,000 compounds, 12% hits | cell reporter, cycloheximide protein synthesis inhibition counterscreen | max response, %; in the data active = max response mostly above about 13%, no sharp cut-off; inactive = mostly below about 14%; also: read at 38.3 µM for the half of the compounds with a filed dose; 0% is about no effect
SARS PLpro yeast: SARS-CoV PLP inhibition in yeast. S. cerevisiae expressing SARS-CoV PLpro, growth rescue. Potency, µM (series often up to 32.9 µM), for inactives: top-dose activity, positive = growth rescue, most hits filed as activators. 330,000 compounds, 0.19% hits. AID 485353; also: potency is read from the fitted curve at half-maximal effect; 0% is about no effect; nearly all actives have a fitted effect of over 55% in size
LmPK inh: LmPK (Leishmania mexicana) enzyme inhibition | Potency, µM (series often up to 57.5 µM), for inactives: at the top dose activity change, negative = inhibition, actives largely listed as inhibitors | 290,000 compounds, 0.37% hits | Q27686 | purified LmPK, Kinase-Glo ATP luminescence, 1 h; active = well fitted curve in the direction sought with a large enough effect; inconclusive = small, poorly fitted or top-dose-only effect, or another doubt; inactive = no such curve, though single readings can be large; an effect the other way counts as inactive or inconclusive; also: potency is read from the fitted curve at half-maximal effect; % is scaled to controls: 0 for no effect and ±100 for the full control effect
Target sequence (Q27686 whole entry, looked up): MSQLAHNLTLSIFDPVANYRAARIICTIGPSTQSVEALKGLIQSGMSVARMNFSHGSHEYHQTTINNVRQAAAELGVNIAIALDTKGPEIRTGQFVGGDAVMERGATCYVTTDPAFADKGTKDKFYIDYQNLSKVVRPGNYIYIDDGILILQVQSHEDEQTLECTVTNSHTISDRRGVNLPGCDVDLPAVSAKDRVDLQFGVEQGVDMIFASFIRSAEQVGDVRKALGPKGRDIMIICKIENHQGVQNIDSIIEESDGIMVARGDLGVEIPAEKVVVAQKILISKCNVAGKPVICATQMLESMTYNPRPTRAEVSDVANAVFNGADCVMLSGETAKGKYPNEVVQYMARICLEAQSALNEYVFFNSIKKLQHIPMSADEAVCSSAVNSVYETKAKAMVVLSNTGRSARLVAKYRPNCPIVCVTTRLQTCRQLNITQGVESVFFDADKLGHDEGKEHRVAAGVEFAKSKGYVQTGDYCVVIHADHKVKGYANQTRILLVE
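Purified LmPK (0.1 nM) with 0.5 mM PEP and 0.1 mM ADP in imidazole buffer pH 7.2 with MgCl2/KCl, 1 h at room temperature. ATP formed was read by luciferase luminescence and normalized to no-enzyme and uninhibited controls.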
* hit, by the source's call; ? = inconclusive; . = no result given. The full list was thinned out, with hits kept by preference. Unless noted, calls follow the shape of the full dose curve.

SMILES | Tb PYK inh | NS1 inh | Shiga inhibitor | CHX counter | SARS PLpro yeast | LmPK inh
CC(=O)NC(CCS(C)(=O)=O)C(=O)Nc1ccc2c(c1)OCO2 (centres undefined) | 1% | -5% | 4 | -2 | 3% | 0%
CC(C)(C)SCCNC(=O)COc1ccccc1 | 0% | -2% | 16 | 27* | 2% | 0%
O=C(Nc1ccc(Cl)cc1C(F)(F)F)C(Sc1nnc(-c2cccs2)o1)c1ccccc1 (centres undefined) | -20% | 25% | 89* | 29* | -7% | 5%
CCCCCCCSc1nnc(N)s1 | 0% | -32% | 44* | 14* | -3% | 6%
O=C(Cc1ccccc1)Nc1sc2c(c1C(=O)Nc1ccccc1)CCCCC2 | -13% | . | . | . | . | .
COc1cc(NC(=O)COc2ccc(C)c(C)c2)ccc1NC(=O)c1ccco1 | 0% | -39% | 13 | -2 | -7% | -3%
CCOC(=O)N/N=C/C=C/c1ccccc1[N+](=O)[O-] | 4% | 2% | 73* | 22* | 1% | -5%
CC(C)(C)/C(O)=C/c1nc2ccccc2oc1=O | 3% | -2% | -7 | 4 | -1% | 2%
COCCCN1C(=O)C(CC(=O)NC2CC2)CC(C(=O)N(C(C)C)C(C)C)=C1C (centres undefined) | 2% | . | . | . | . | .
Cc1[nH]c(=O)[nH]c(=O)c1S(=O)(=O)Nc1ccc(F)c([N+](=O)[O-])c1 | -6% | 3% | 4 | 1 | 3% | -5%
COc1cc(C#N)ccc1OCC(=O)NCc1cccs1 | -2% | 6% | 53 | 15* | 0% | 0%
N#C/C(=C/c1ccco1)c1nc2ccccc2s1 | 6% | 6% | 119* | 94* | -29% | -24%
NS(=O)(=O)c1ccc(O)c(NC(=O)c2ccc([N+](=O)[O-])cc2)c1 | 29% | 3% | 68 | 22* | 0% | 2%
CC(C)(C)c1ccc(O)c(C[N+](C)(C)C)c1 | . | -3% | . | . | . | .
Cc1cc(C)c(NC(=O)C(=O)NCCc2csc(-c3ccc(F)cc3)n2)c(C)c1 | -7% | . | . | . | . | .
O=C(Cn1cnc([N+](=O)[O-])c1)NCCc1ccccc1 | -5% | -7% | -7 | 1 | -5% | -5%
CCOC(=O)/C=C(C)\C=C\c1c[nH]c2ccccc12 | 0% | -15% | 56* | 30* | -2% | 4%
COc1ccc(-c2cn3c(C)c(C(=O)NCCN4CCOCC4)sc3n2)cc1 | 6% | 13% | 9 | 6 | -4% | -3%
COc1ccc(C2C=C(c3ccccc3)Nc3nc(NC(=O)c4cccc([N+](=O)[O-])c4)nn32)cc1 (centres undefined) | -21% | . | . | . | . | .
Nc1nc(-c2ccc(Br)cc2)cs1 | -7% | -103% | 88* | 20* | -33% | -3%
COCCN1Cc2cccc(C(=O)Nc3ccc4c(c3)OCCO4)c2C1=O | 1% | -18% | 65* | 31* | 8% | 2%
CC(=O)c1ccc(Nc2nc(C(C)N)cs2)cc1 (centres undefined) | 3% | . | . | . | . | .
COc1cccc(C(=O)Nc2ccc(-n3nncc3-c3ccc(Br)cc3)cc2)c1OC | 3% | . | . | . | . | .
Cc1ccc(/C=C2\OC(=O)c3ccccc32)cc1 | -2% | -17% | 107* | 53* | 5% | -11%
CC(=O)N1N=C(c2ccccc2)CC1c1cn(C)c2ccccc12 (centres undefined) | -7% | -16% | 115* | 52* | 17% | 0%
SMILES | Tb PYK inh | NS1 inh | Shiga inhibitor | CHX counter | SARS PLpro yeast | LmPK inh
CN(CC(=O)Nc1cccc(Cl)c1)S(=O)(=O)c1ccc2[nH]c3c(c2c1)CCCC3 | -2% | . | . | . | . | .
N#CCSc1nnc(-c2ccc3c(c2)OCO3)o1 | -2% | -1% | 24* | 14* | 0% | 4%
O=C(Nc1cccc(Cl)c1)c1c(O)c2c(n(Cc3ccco3)c1=O)CCCC2 | 1% | ? | 57 | 31* | 5% | 12%
CN(C)c1ccc(C(=O)OCC(=O)N2CCCC2)cc1 | -6% | -2% | 53* | 32* | -1% | 2%
CCOC(=O)C1(CCOc2ccccc2)CCN(Cc2cccc(OC)c2OC)CC1 | 5% | -9% | -25 | -2 | 3% | -2%
CCOC(=O)CSc1nc(-c2ccncc2)ccc1C#N | -3% | -7% | 87* | 37* | -8% | -3%
OC1(c2ccccc2F)CCN(Cc2nnc(-c3ccccc3)o2)CC1 | 0% | -3% | 41 | 20* | 2% | -2%
COc1cccc(/C=C2\SC(N3CCC(C)CC3)=NC2=O)c1OC | 3% | -9% | 30 | 13* | 0% | 6%
c1ccc(-c2noc(CSc3nc4ccccc4o3)n2)cc1 | -3% | -12% | 56 | 17 | -7% | 2%
Cc1ccc(C)c(OCC(=O)Nc2cccc(C(=O)O)c2)c1C | . | 1% | 46 | 41* | -6% | 2%
C/C(Cc1ccccc1)=N\NC(=O)c1ccc(F)cc1 | -4% | 3% | 44 | 26* | -4% | -2%
O=C(NNC(=O)C1CC1)c1cc(Br)c(Br)s1 | 1% | . | . | . | -1% | .
Cc1cccc(OCCCn2c(=O)sc3ccccc32)c1 | -3% | -110% | 60* | 44* | -20% | 6%
CCn1cnc2cc(NCc3nc4ccccc4n3C)ccc21 | ? | -4% | 59* | 26* | -6% | ?
CCCN(CC(=O)Nc1cc(Cl)ccc1Cl)C(=O)/C=C/c1ccco1 | -2% | 16% | 126* | 55* | 18% | 4%
COc1cc(-c2ccc3oc(-c4cccc(C)c4)c(C#CC4(O)CCCCC4)c3c2)cc(OC)c1OC | 0% | . | . | . | 6% | .
O=C1c2ccccc2C(=O)N1CCC#C/C=C1\c2ccccc2C(=O)N1c1ccccc1 | -2% | . | . | . | . | .
N#CCN1C(=O)NC2(CCCc3sccc32)C1=O (centres undefined) | 2% | 5% | 13 | -7 | 14% | -2%
CCOc1ccc(/C=N/NC(=O)c2ccc(CSc3nc4ccccc4[nH]3)cc2)cc1 | -2% | ? | 43* | 21* | -6% | -2%
Cc1cc(C)n2nc(N)c(N=Nc3cccc(Cl)c3)c2n1 | 3% | -8% | 16 | 8 | 4% | -6%
Cc1nn(C)c(C(=O)NNC(=S)Nc2ccc(Cl)cc2)c1[N+](=O)[O-] | -15% | -12% | -1 | 12 | 2% | 8%
O=C(COC(=O)c1ccccc1NC(=O)c1ccco1)Nc1ccc2c(c1)OCO2 | -13% | 2% | 59 | 17* | 11% | 0%
O=C(Nc1cc([N+](=O)[O-])ccc1O)c1cccc(C(=O)Nc2cc([N+](=O)[O-])ccc2O)c1 | -3% | 0% | -4 | -1 | -11% | -4%
C(=N\n1cnnc1)/c1ccc(OCc2ccccc2)cc1 | -5% | -202% | 62 | 24* | -8% | -6%
Cc1ccc(C(=O)O)c(C(=O)Nc2nc(C)cs2)c1 | 5% | 1% | -8 | -3 | 1% | -7%
